According to PubChem BioAssay:
Unmarked numbers belong to inactive results. Active and inactive are the calls of the source. Rule as the data show it, unless noted: active = inhibition above about 33%; inactive = the rest.

Key:
[1] = StAR promoter reporter inhibitors, counter-screen for LRH-1 inverse agonist project, cell-based, luminescence, high throughput (AID 651611; in the data active = inhibition above about 28%); settings: StAR promoter luciferase reporter counterscreen, at 3.6 µM, hits give high values
[2] = target: Nuclear receptor subfamily 5 group A member 2 (Homo sapiens) (UniProt O00482); assay: NR5A2 activity suppression in reporter cells – cell-based, luminescence, confirmation (AID 651613; in the data active = inhibition above about 42%;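 also: HEK293T cells co-transfected with LRH-1 and StAR promoter luciferase reporter; 0% = vehicle wells and 100% = parental cells lacking receptor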); settings: cell-based LRH-1 luciferase reporter, inverse agonism; at 3.6 µM; hits give high values
Chain of Nuclear receptor subfamily 5 group A member 2 (Homo sapiens) (O00482 whole entry, looked up): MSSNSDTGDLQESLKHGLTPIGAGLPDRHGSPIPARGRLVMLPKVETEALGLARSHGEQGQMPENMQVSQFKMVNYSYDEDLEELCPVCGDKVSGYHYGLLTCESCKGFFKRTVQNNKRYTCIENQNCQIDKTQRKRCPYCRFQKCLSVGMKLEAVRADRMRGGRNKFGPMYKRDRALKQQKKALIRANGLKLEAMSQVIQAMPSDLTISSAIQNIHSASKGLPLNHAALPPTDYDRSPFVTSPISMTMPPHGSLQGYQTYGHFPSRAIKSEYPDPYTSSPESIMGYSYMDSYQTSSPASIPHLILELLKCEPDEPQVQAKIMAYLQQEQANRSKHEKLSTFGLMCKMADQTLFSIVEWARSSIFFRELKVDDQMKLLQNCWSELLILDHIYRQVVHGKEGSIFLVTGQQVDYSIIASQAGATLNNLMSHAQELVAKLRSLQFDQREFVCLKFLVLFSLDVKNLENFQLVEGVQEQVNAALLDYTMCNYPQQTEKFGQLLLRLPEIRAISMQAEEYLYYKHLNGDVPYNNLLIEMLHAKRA

[3] = target: Steroidogenic factor 1 (Homo sapiens) (UniProt Q13285); assay: inverse agonism at SF1 nuclear receptor – cell-based, luminescence, high throughput, counter-screen for LRH-1 inverse agonist project (AID 651614; in the data active = inhibition above about 44%;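 also: cells cotransfected with StAR promoter reporter and SF1 expression vector; 0% = vehicle on cells with receptor and 100% = vehicle on cells lacking receptor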); settings: cell-based SF1 luciferase reporter, at 3.6 µM, hits give high values
Chain of Steroidogenic factor 1 (Homo sapiens) (Q13285 whole entry, looked up, the tested form may be a part): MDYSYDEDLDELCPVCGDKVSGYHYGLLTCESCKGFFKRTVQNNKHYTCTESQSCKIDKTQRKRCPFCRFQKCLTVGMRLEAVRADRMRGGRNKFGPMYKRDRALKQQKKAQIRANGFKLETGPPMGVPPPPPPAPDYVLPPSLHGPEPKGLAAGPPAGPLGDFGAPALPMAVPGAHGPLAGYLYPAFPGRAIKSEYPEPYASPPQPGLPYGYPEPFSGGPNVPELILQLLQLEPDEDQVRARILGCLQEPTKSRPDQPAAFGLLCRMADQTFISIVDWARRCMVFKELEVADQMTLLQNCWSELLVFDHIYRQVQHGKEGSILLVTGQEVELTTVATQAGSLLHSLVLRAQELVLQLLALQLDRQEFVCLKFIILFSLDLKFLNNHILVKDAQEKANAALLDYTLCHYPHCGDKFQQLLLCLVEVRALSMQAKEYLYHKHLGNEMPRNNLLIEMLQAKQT

[4] = compounds suppressing VP16-driven luciferase signal – cell-based, luminescence, high throughput, counter-screen for LRH-1 inverse agonist project (AID 651615); settings: Gal4-VP16 luciferase reporter cells, at 3.6 µM, hits give high values

| Structure (SMILES) | inhibition [1] | inhibition [2] | inhibition [3] | inhibition [4] |
| --- | --- | --- | --- | --- |
| O=C(Nc1cc(Cl)ccc1-n1cncn1)c1ccc([N+](=O)[O-])o1 | 27% | 61.9% (active) | 61.8% (active) | -24.7% |
| Cc1ccc(SCC(=O)Nc2ccc(N3CCOCC3)cc2)c(C)c1 | 16.4% | 63.3% (active) | 56.5% (active) | -1.3% |
| COC(=O)c1ccc(NC(=O)CN2CCC(NC(=O)c3ccccc3F)CC2)cc1 | 23.6% | 52.3% (active) | 44.1% (active) | -4.8% |
| S=C(NCCc1ccccc1)Nc1cccc2cnccc12 | -5.25% | 45.1% (active) | 47.5% (active) | 42.3% (active) |
| O=C(Cn1cc(COc2ccc(C(=O)c3ccccc3)cc2)nn1)c1ccc(O)cc1 | 25.8% | 47.4% (active) | 57% (active) | 59.6% (active) |
| COC(=O)c1c(NC(=O)c2cccc(N3C(=O)CCC3=O)c2)sc2c1CCN(C(C)=O)C2 | 19.6% | 65.5% (active) | 49.8% (active) | -30.4% |
| CC1(C)CC(=O)C=C(c2cccs2)C1 | 0.35% | 47.2% (active) | 57.8% (active) | 6.36% |
| CC(=O)c1ccc(NC(=O)CSC2=NS(=O)(=O)c3cc(Cl)ccc3N2)cc1 | 7.81% | 43.6% (active) | 44.5% (active) | -9.28% |
| CCOc1ccc(Br)cc1C1=NN(C(C)=O)C(c2ccc([N+](=O)[O-])s2)O1 (stereo unspecified) | 17.9% | 66.8% (active) | 63.2% (active) | -1.66% |
